The values that follow come from PubChem BioAssay AID1159580 (chemical genetic matrix, 2015).

This assay in a line: chemical genetic growth profiling, strain panel (AID 1159580).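 Note: tested at 20 µM; growth read once vehicle control cultures reached saturation at 30 °C; 1 = growth at the plate median or of vehicle wells; lower values mean less growth of the strain.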 As to conditions: growth OD.
Setting [1] is: S. cerevisiae deletion strains, locus YAL013W, strain DEP1, hits give low values.
The mark [2] stands for this setting: S. cerevisiae deletion strains, locus YBR229C, strain ROT2, hits give low values.
Where [3] appears, read: S. cerevisiae deletion strains, locus YDL101C, strain DUN1, hits give low values.
Setting [4] is: S. cerevisiae deletion strains, locus YDL134C, strain PPH21, hits give low values.
The mark [5] stands for this setting: S. cerevisiae deletion strains, locus YDR150W, strain NUM1, hits give low values.
The mark [6] stands for this setting: S. cerevisiae deletion strains, locus YEL061C, strain CIN8, hits give low values.
[7] abbreviates: S. cerevisiae deletion strains, locus YGR078C, strain PAC10, hits give low values.
[8] abbreviates: S. cerevisiae deletion strains, locus YHR030C, strain SLT2, hits give low values.
Where [9] appears, read: S. cerevisiae deletion strains, locus YHR087W, strain rtc3, hits give low values.
Setting [10] is: S. cerevisiae deletion strains, locus YJL187C, strain SWE1, hits give low values.
Setting [11] is: S. cerevisiae deletion strains, locus YJR043C, strain POL32, hits give low values.
Where [12] appears, read: S. cerevisiae deletion strains, locus YJR075W, strain HOC1, hits give low values.
Where [13] appears, read: S. cerevisiae deletion strains, locus YLR039C, strain RIC1, hits give low values.
Setting [14] is: S. cerevisiae deletion strains, locus YLR058C, strain SHM2 (second series), hits give low values.
Setting [15] is: S. cerevisiae deletion strains, locus YLR085C, strain ARP6, hits give low values.
The mark [16] stands for this setting: S. cerevisiae deletion strains, locus YLR262C, strain YPT6, hits give low values.
Setting [17] is: S. cerevisiae deletion strains, locus YML094W, strain GIM5, hits give low values.
Setting [18] is: S. cerevisiae deletion strains, locus YMR219W, strain ESC1, hits give low values.
Setting [19] is: S. cerevisiae deletion strains, locus YMR263W, strain SAP30, hits give low values.
The mark [20] stands for this setting: S. cerevisiae deletion strains, locus YNL153C, strain GIM3, hits give low values.
[21] abbreviates: S. cerevisiae deletion strains, locus YNL298W, strain CLA4 (second series), hits give low values.
Where [22] appears, read: S. cerevisiae deletion strains, locus YNL322C, strain KRE1, hits give low values.
Where [23] appears, read: S. cerevisiae deletion strains, locus YNR030W, strain Alg12, hits give low values.
The mark [24] stands for this setting: S. cerevisiae deletion strains, locus YOL006C, strain TOP1, hits give low values.
Setting [25] is: S. cerevisiae deletion strains, locus YPL055C, strain LGE1, hits give low values.
The mark [26] stands for this setting: S. cerevisiae deletion strains, locus YPL241C, strain CIN2, hits give low values.
Setting [27] is: S. cerevisiae deletion strains, locus YPR135W, strain CTF4, hits give low values.

The campaign covered roughly 5,500 compounds. About 2,000 (36%) were called active. Not shown: some 18% with an inconclusive outcome. The list shows a part of the results. A number with no mark means an inactive call. Cut-off read from the data, not from the text of the source: active = normalized growth mostly below about 0.91 (no sharp cut-off); inconclusive = no clear call, values can overlap the other calls; inactive = mostly above about 0.92.

Consider `O=[N+]([O-])c1ccc(C2N(Cc3ccccc3)CCC3CCCCN32)cc1` (stereo unspecified), for which the normalized growth by setting is: under setting [1], 1; under setting [2], 0.998; under setting [3], 1; under setting [4], 1.01; under setting [5], 0.997; under setting [6], 0.983. Moreover, the normalized growth is 1.01 under setting [7]; 0.954 under setting [8]; 0.985 under setting [9]; 0.999 under setting [10]; 1.01 under setting [11]; 0.966 under setting [12]. Moreover, the normalized growth is, setting by setting: (S. cerevisiae deletion strains, locus YKL190W, strain CNB1, hits give low values) 1.01; under setting [13], 1; under setting [14], 1.01; under setting [15], 1.02; under setting [16], 0.908; under setting [17], 0.983. The normalized growth reads like this: under setting [18], 0.988; under setting [19], 0.998; under setting [20], 1.01; under setting [21], 1.01; under setting [22], 1.01; under setting [23], 1.02. In addition, the normalized growth reads like this: under setting [24], 0.972; under setting [25], 0.985; under setting [26], 0.995; under setting [27], 1.03.
`COP(=S)(OC)Oc1cc(Cl)c(Cl)cc1Cl`: the normalized growth is, setting by setting: under setting [8], 0.127 (active); (S. cerevisiae deletion strains, locus YHR079C, strain IRE1, hits give low values) 0.163 (active); (S. cerevisiae deletion strains, locus YJL095W, strain BCK1, hits give low values) 0.163 (active); (S. cerevisiae deletion strains, locus YJR066W, strain TOR1, hits give low values) 0.08 (active); (S. cerevisiae deletion strains, locus YLR113W, strain HOG1, hits give low values) 0.163 (active); (S. cerevisiae deletion strains, locus YNL183C, strain NPR1, hits give low values) 0.0646 (active). Moreover, the normalized growth was 0.152 (active) (S. cerevisiae deletion strains, locus YOR231W, strain MKK1, hits give low values) and 0.151 (active) (S. cerevisiae deletion strains, locus YPL256C, strain CLN2, hits give low values).
As to `COc1cc(Cl)c(Cl)cc1Cl`, the normalized growth is 0.991 under setting [1]; 1 under setting [2]; 0.997 under setting [3]; 0.997 under setting [4]; 1.01 under setting [5]; 0.992 under setting [6]. Also, the normalized growth is 1 under setting [7]; 0.997 (S. cerevisiae deletion strains, locus YGR229C, strain SMI1, hits give low values); 0.94 under setting [8]; 1.01 under setting [9]; 0.999 under setting [10]; 0.974 under setting [11]. Moreover, the normalized growth was 1.03 under setting [12]; 0.986 under setting [13]; 0.994 under setting [14]; 1.06 under setting [15]; 0.96 under setting [16]; 1.03 under setting [17]. The normalized growth is 1.01 under setting [18]; 1.01 under setting [19]; 1.06 (S. cerevisiae deletion strains, locus YMR307W, strain GAS1, hits give low values); 0.983 under setting [20]; 0.948 under setting [21]; 1.01 under setting [22]. For the same compound, the normalized growth is 0.98 under setting [23]; 0.949 under setting [24]; 1.1 under setting [25]; 1.02 under setting [26]; 0.91 under setting [27]; 0.981 (S. cerevisiae strains, strain wild type, hits give low values).
